Assay results: ChEMBL document CHEMBL1961873, “Compounds: GSK PKIS; Assays: Nanosyn kinase panel” (2012)

Target: Proto-oncogene tyrosine-protein kinase Src (Homo sapiens) (UniProt P12931);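 note: each value is an averaged percent inhibition of SRC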
Settings: at 1 µM

Chain of Proto-oncogene tyrosine-protein kinase Src (Homo sapiens) (P12931 2-536 limits assumed): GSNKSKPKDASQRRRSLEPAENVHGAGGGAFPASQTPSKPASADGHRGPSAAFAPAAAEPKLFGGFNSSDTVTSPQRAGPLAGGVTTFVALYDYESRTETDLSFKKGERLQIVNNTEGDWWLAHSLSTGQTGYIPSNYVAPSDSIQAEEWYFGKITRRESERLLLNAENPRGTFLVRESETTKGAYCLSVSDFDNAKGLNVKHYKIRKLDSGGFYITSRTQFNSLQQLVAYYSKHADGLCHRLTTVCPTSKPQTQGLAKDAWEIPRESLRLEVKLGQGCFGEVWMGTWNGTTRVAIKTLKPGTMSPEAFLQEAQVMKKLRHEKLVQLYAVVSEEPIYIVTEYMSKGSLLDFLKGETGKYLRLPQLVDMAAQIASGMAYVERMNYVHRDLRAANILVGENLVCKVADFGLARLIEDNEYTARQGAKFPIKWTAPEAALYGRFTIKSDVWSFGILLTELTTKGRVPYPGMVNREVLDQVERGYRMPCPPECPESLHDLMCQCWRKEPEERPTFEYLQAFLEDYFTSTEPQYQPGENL

Point of comparison: `CC(C)c1ccc2c(c1)NC(=O)/C2=N/Nc1ccc(S(N)(=O)=O)cc1`, inhibition 14%. Against it:
- COc1cc2ncnc(Nc3ccc(C)c(O)c3)c2cc1OC — higher, 70.5%
- Cc1cc(-c2ccccn2)cc(C)c1/C=C/c1cncc(-c2nn[nH]n2)c1 — higher, 15.4%
- CCn1c(-c2nonc2N)nc2ccc(F)cc21 — lower, 9.9%
- CN(c1ccc(NC(=O)Nc2ccc(OC(F)(F)F)cc2)cc1)c1ccnc(Nc2cccc(S(N)(=O)=O)c2)n1 — higher, 86.5%
- c1ccc(Nc2ncc(-c3ccccc3)o2)cc1 — higher, 14.3%
- CCOc1nccc2c1nc(-c1nonc1N)n2CC — lower, 5.71%
- COc1cccc(-n2ncc3c(N/N=C/c4ccc(S(C)(=O)=O)cc4)ncnc32)c1 — higher, 77.4%
- Cc1ccc2c(-c3ccnc(Nc4cccc(C(F)(F)F)c4)n3)c(-c3ccccc3)nn2n1 — higher, 72.9%
- NS(=O)(=O)c1cccc(Nc2cc(-c3ccc(F)cc3)n[nH]2)c1 — lower, 10.4%
- CCCN1CCCC(c2ccc(Nc3nc(Nc4cc(F)ccc4C(N)=O)c4cc[nH]c4n3)c(OC)c2)C1 (stereo not drawn) — higher, 14.6%
- c1ccc(Cc2nc3ccc(Nc4ncnc5ccccc45)cc3[nH]2)cc1 — lower, 12.8%
- CN1CCN(C(=O)c2ccc(NC(=O)Nc3ccc(N(C)c4ccnc(Nc5ccc(CS(C)(=O)=O)cc5)n4)cc3)cc2)CC1 — higher, 42.2%
- N#Cc1cccc(Nc2nccc(-c3cnn4ncccc34)n2)c1 — higher, 66%
- Nc1nccc(-c2c(-c3ccc(F)cc3)ncn2CCCN2CCOCC2)n1 — lower, 8.77%
- COc1cc(/C=N/Nc2ncnc3c2cnn3C(C)C)ccc1O — higher, 72.7%
- O=C(Nc1ccc(Oc2ccc3[nH]c(NC(=O)c4ccco4)nc3c2)cc1)Nc1cc(C(F)(F)F)ccc1F — higher, 37%
- Cc1ccc(Nc2ccnc(Nc3cccc(C(N)=O)c3)n2)cc1O — higher, 90.7%
- COC(=O)c1cncc(/C=C/c2c(C)cc(O)cc2C)c1 — higher, 38.2%
- Cc1cc(O)cc(C)c1/C=C/c1cncc(C(=O)N(C)C)c1 — lower, 7.43%
- NC(=O)c1cccc(Nc2nccc(Nc3cccc(F)c3)n2)c1 — higher, 64.8%
- COc1cc2ncnc(Nc3ccc4c(cnn4Cc4ccccc4)c3)c2cc1OC — higher, 41.8%
- CCn1c(-c2nonc2N)nc2c(C#CC(C)(C)O)nc(OCCNC)cc21 — lower, 11.9%
- Nc1nccc(C#Cc2cncnc2Nc2ccc(OCc3cccc(F)c3)c(Cl)c2)n1 — lower, 7.62%
- COC(=O)Nc1nc2cc(Oc3ccc(NC(=O)Nc4cccc(Br)c4)cc3)ccc2[nH]1 — lower, 6.9%
- O=C1Nc2ccccc2/C1=C/Nc1ccc2[nH]c(=O)[nH]c2c1 — higher, 31%
- NS(=O)(=O)c1ccc(Nc2cc(-c3cccc(O)c3)n[nH]2)cc1 — lower, 11.9%
- COc1cc2ncn(-c3cc(OCc4ccccc4S(C)(=O)=O)c(C#N)s3)c2cc1OC — higher, 50.1%
- CC(C)c1ccc(Nc2nccc(-c3cnn4ncccc34)n2)cc1 — lower, 13.4%
- NS(=O)(=O)c1ccc(N/N=C2\C(=O)Nc3ccc(Cl)cc32)cc1 — higher, 14.1%
- FC(F)(F)c1ccc(-c2nn3ncccc3c2-c2ccnc(Nc3ccc4c(c3)OCCO4)n2)cc1 — higher, 15.8%
- Nc1ccc(C#Cc2cncnc2Nc2ccc(OCc3cccc(F)c3)c(Cl)c2)cc1 — lower, 3.71%
- Cc1ccc(O)cc1Nc1ccnc2ccc(S(C)(=O)=O)cc12 — higher, 95.1%
- NS(=O)(=O)c1ccc(NC=C2C(=O)Nc3ccc4ncsc4c32)cc1 — higher, 61.9%

Target: Tyrosine-protein kinase Srms (Homo sapiens) (UniProt Q9H3Y6);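 note: reported value is a mean of the inhibition readings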
Settings: at 0.1 µM

Chain of Tyrosine-protein kinase Srms (Homo sapiens) (Q9H3Y6 whole entry): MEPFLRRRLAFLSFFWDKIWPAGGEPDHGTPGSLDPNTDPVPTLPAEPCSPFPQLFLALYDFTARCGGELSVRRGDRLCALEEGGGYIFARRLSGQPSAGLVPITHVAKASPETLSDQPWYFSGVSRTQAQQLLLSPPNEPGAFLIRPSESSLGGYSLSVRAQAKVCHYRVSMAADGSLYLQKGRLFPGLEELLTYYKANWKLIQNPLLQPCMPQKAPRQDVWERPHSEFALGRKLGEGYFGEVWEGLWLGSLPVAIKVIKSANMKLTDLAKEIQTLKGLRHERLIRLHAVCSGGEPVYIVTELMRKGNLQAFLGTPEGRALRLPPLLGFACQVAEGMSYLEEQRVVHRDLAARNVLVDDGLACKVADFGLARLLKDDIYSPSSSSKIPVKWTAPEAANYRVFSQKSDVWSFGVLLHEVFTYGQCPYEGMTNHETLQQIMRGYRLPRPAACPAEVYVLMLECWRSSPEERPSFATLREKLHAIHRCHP

Point of comparison: `CN(c1ccc(NC(=O)Nc2ccc(OC(F)(F)F)cc2)cc1)c1ccnc(Nc2cccc(S(N)(=O)=O)c2)n1`, inhibition 0.09%. Against it:
- COc1cc2ncnc(Nc3ccc(C)c(O)c3)c2cc1OC — higher, 2.71%
- Cc1cc(-c2ccccn2)cc(C)c1/C=C/c1cncc(-c2nn[nH]n2)c1 — lower, -2.18%
- CC(C)c1ccc2c(c1)NC(=O)/C2=N/Nc1ccc(S(N)(=O)=O)cc1 — higher, 0.59%
- CCn1c(-c2nonc2N)nc2ccc(F)cc21 — lower, -2.63%
- c1ccc(Nc2ncc(-c3ccccc3)o2)cc1 — higher, 0.17%
- CCOc1nccc2c1nc(-c1nonc1N)n2CC — higher, 3.59%
- COc1cccc(-n2ncc3c(N/N=C/c4ccc(S(C)(=O)=O)cc4)ncnc32)c1 — higher, 4.95%
- Cc1ccc2c(-c3ccnc(Nc4cccc(C(F)(F)F)c4)n3)c(-c3ccccc3)nn2n1 — higher, 1.71%
- NS(=O)(=O)c1cccc(Nc2cc(-c3ccc(F)cc3)n[nH]2)c1 — lower, -0.24%
- CCCN1CCCC(c2ccc(Nc3nc(Nc4cc(F)ccc4C(N)=O)c4cc[nH]c4n3)c(OC)c2)C1 (stereo not drawn) — higher, 1.99%
- c1ccc(Cc2nc3ccc(Nc4ncnc5ccccc45)cc3[nH]2)cc1 — lower, -1.79%
- CN1CCN(C(=O)c2ccc(NC(=O)Nc3ccc(N(C)c4ccnc(Nc5ccc(CS(C)(=O)=O)cc5)n4)cc3)cc2)CC1 — higher, 0.11%
- N#Cc1cccc(Nc2nccc(-c3cnn4ncccc34)n2)c1 — higher, 1.1%
- Nc1nccc(-c2c(-c3ccc(F)cc3)ncn2CCCN2CCOCC2)n1 — lower, -1.41%
- COc1cc(/C=N/Nc2ncnc3c2cnn3C(C)C)ccc1O — higher, 1.16%
- O=C(Nc1ccc(Oc2ccc3[nH]c(NC(=O)c4ccco4)nc3c2)cc1)Nc1cc(C(F)(F)F)ccc1F — higher, 3.74%
- Cc1ccc(Nc2ccnc(Nc3cccc(C(N)=O)c3)n2)cc1O — higher, 10.8%
- COC(=O)c1cncc(/C=C/c2c(C)cc(O)cc2C)c1 — higher, 0.39%
- Cc1cc(O)cc(C)c1/C=C/c1cncc(C(=O)N(C)C)c1 — higher, 0.98%
- NC(=O)c1cccc(Nc2nccc(Nc3cccc(F)c3)n2)c1 — higher, 1.56%
- COc1cc2ncnc(Nc3ccc4c(cnn4Cc4ccccc4)c3)c2cc1OC — higher, 0.35%
- CCn1c(-c2nonc2N)nc2c(C#CC(C)(C)O)nc(OCCNC)cc21 — lower, -1.55%
- Nc1nccc(C#Cc2cncnc2Nc2ccc(OCc3cccc(F)c3)c(Cl)c2)n1 — higher, 0.29%
- COC(=O)Nc1nc2cc(Oc3ccc(NC(=O)Nc4cccc(Br)c4)cc3)ccc2[nH]1 — higher, 2.26%
- O=C1Nc2ccccc2/C1=C/Nc1ccc2[nH]c(=O)[nH]c2c1 — lower, -2.08%
- NS(=O)(=O)c1ccc(Nc2cc(-c3cccc(O)c3)n[nH]2)cc1 — lower, -2.79%
- COc1cc2ncn(-c3cc(OCc4ccccc4S(C)(=O)=O)c(C#N)s3)c2cc1OC — higher, 2.07%
- CC(C)c1ccc(Nc2nccc(-c3cnn4ncccc34)n2)cc1 — higher, 1.68%
- NS(=O)(=O)c1ccc(N/N=C2\C(=O)Nc3ccc(Cl)cc32)cc1 — higher, 0.76%
- FC(F)(F)c1ccc(-c2nn3ncccc3c2-c2ccnc(Nc3ccc4c(c3)OCCO4)n2)cc1 — higher, 8.49%
- Nc1ccc(C#Cc2cncnc2Nc2ccc(OCc3cccc(F)c3)c(Cl)c2)cc1 — lower, -2.09%
- Cc1ccc(O)cc1Nc1ccnc2ccc(S(C)(=O)=O)cc12 — higher, 27.4%
- NS(=O)(=O)c1ccc(NC=C2C(=O)Nc3ccc4ncsc4c32)cc1 — lower, -1.05%
